The entries come from a sample that favours hits as a whole.
Pf Dd2 inh: qHTS Primary assay for Inhibitors of Plasmodium falciparum Dd2 growth in vitro | 4.3% of 120,000 active | AID 1347417, 2020 | Potency, µM (series often up to 28.9 µM), without a hit: at the highest dose activity, negative = inhibition, hits mostly inhibitors | P. falciparum Dd2 growth, SYBR Green, 72 h; active = well fitted inhibition curve with a large enough effect;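 note: plate controls were DMSO vehicle for no effect and reference drug for full effect; nearly all actives have a fitted effect of over 65% in size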
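Infected erythrocytes (Dd2, 0.3% parasitemia, 2.5% hematocrit final) are added to compound in RPMI-1640/Albumax II medium, grown 72 h at 37C in low oxygen, then lysed with saponin/Triton-X containing SYBR Green and read by fluorescence.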
Starred values were filed as active, the others as inactive; i = inactive; [ ] = another dose, or the depositor's remark. Potency is the fitted concentration of half-maximal effect.

SMILES	Pf Dd2 inh
Cc1ccc(CNS(=O)(=O)c2cc(Br)cc3c2N(C(=O)C2CC2)CC3)cc1	-1.2%
COc1ccc(CN2C=C(C(=O)OCc3noc(-c4ccc(C)c(C)c4)n3)C(C)=NS2(=O)=O)cc1	i
Cn1nccc1CN1CCC2(Cc3ccccc3NC2=O)C1 (configuration not stated)	-23.1%[44.1 µM]
Cc1cnc(-c2ccccc2)n1C1CCCN(C(=O)c2ccnn2C)C1 (configuration not stated)	-29.1%
CCN1c2cc(C(=O)N3CCN(c4ccccn4)CC3)ccc2C(=O)N2CCCCC21 (configuration not stated)	i
CC(=O)NC[C@H]1CCN(C(=O)c2ccc(C(F)(F)F)cc2)C[C@H]1N(C)C	22.3%
Cc1ccc(-n2c(SCC(N)=O)nc3c([nH]c4ccccc43)c2=O)cc1	i
COc1ccc(S(=O)(=O)N2CCC(n3cnnc3C)CC2)cc1Cl	-13.4%
COCCNc1cc(-c2cc(C(F)(F)F)ccn2)c2cc[nH]c2n1	10µM*
COC[C@H]1CCCN1Cc1cn(-c2ccccc2C)nc1-c1ccc(OC)c(F)c1	i
CCC(=O)N1CCc2cc(Br)cc(S(=O)(=O)CCC(=O)NCCc3ccccc3Cl)c21	11.2µM*
Cc1sc2c(c1C)c(=O)n(CCc1ccccc1)c(=O)n2Cc1ccccc1Cl	53.9%
CCN1CCC(c2nc3ccc(F)cc3c(=O)[nH]2)CC1	0.3%[44.1 µM]
COc1cccc(S(=O)(=O)N2CCC(c3noc(-c4ccccn4)n3)C2)c1 (configuration not stated)	i[5.79 µM]
CCN(CCOC)Cc1cn(C)nc1-c1ccc(C2CCCCC2)cc1	10µM*
CCN(CC)Cc1cnc2c(C(=O)N3CC[C@H]4CC[C@@H](C3)N4)cnn2c1	-5.5%
COc1cccc(N2C(=O)NC(=NC3CCCCC3)C23CCCN(C(=O)c2ccccc2F)C3)c1 (configuration not stated)	48.9%
COC1C(=O)N(CC2CC2)C12CCN(S(=O)(=O)Cc1ccccc1)CC2 (configuration not stated)	-8.2%
Cc1cc(C)c(NC(=O)Cn2c(N(C)Cc3ccccc3)nc(C)cc2=O)c(C)c1	i
CC1(C)[C@H]2CC[C@@H](CNC(=O)c3cncc(Br)c3)[C@@H]1C2	-20.7%
COc1ccc(C2Cn3nnc(-c4noc(COc5cccc(C)c5)n4)c3CO2)cc1 (configuration not stated)	10µM*
C[C@@H](NC(=O)c1cnccn1)c1c(-c2ccc(F)cc2)noc1C(=O)O	i
CC(C)CN(C1CCOCC1)C1CN(S(=O)(=O)c2ccc(F)cc2)C1	-12.7%
COCCNC(=O)C1COC2(CCC(C)CC2)N1C(=O)c1cccc([N+](=O)[O-])c1 (configuration not stated)	i
CCOC(=O)c1c(NC(=O)COc2ccc(CC)cc2)sc2c1CCCC2	6.6%
SMILES	Pf Dd2 inh
Cc1ccc(OCc2ccc(-c3nc(C#N)c(N4CCN(c5cccc(Cl)c5)CC4)o3)o2)cc1	-7.8%
CCOC(=O)Cn1c(=O)n(CC2CCCO2)c2nc(-c3ccccc3)nc(C(N)=O)c21 (configuration not stated)	-15.4%
O=C(Nc1ccccc1)O[C@@H]1CO[C@H]2[C@@H]1OC[C@@H]2NC(=O)c1ccc2c(c1)OCO2	i
O=C(c1ccc(Cl)cc1)N1CCC(n2cc(-c3nc(-c4ccccc4)no3)nn2)C1 (configuration not stated)	-17.1%
COc1ccccc1-c1nc2cnccn2c1NCCC(=O)N1CCc2ccccc21	-16.5%
CSc1cccc(NC(=O)N2C[C@H](c3nc(-c4ccccc4)no3)[C@@H](C)C2)c1	i
CN(C)C(=O)CCC(=O)N1CCN(Cc2ccccc2)CC(O)C1 (configuration not stated)	10.5%
CNC(=O)C(C)(C)N1CCC[C@H]1C(=O)N(C)Cc1cccnc1	7.7%[44.1 µM]
Cc1ccc(C)c(Cn2c(=O)n(Cc3ccc(C(=O)NC4CCN(Cc5ccccc5)CC4)cc3)c(=O)c3ccccc32)c1	-3.4%
CCNC(=O)N1CCC(Cc2ncc(C)n2C(C)C)C1 (configuration not stated)	7.9%
CCC1(O)CCC12CCN(C(=O)CC1CCCC1)CC2 (configuration not stated)	i
CC1=C(C(=O)Nc2ccccc2)C(c2ccc(F)cc2)N2C(CC(=O)NCC(C)C)=CSC2=N1 (configuration not stated)	i
COc1ccc(N2CCN(C(=O)c3cn(C)c4ccc(S(=O)(=O)N(C)C5CCCCC5)cc4c3=O)CC2)cc1	11.2µM*
COc1ccc(S(=O)(=O)Nc2ccc3c(c2)N(C(C)=O)CCC3)cc1F	10µM*
O=C(Cn1nc2n(c1=O)CCCC2)Nc1ccc2c(c1)OCCO2	i
COc1ccc(OC)c(-n2nnc(-c3nc(-c4ccc5c(c4)OCO5)no3)c2C)c1	-6.2%
CCOc1ccc(NC(=O)c2c(NC(=O)c3ccccc3F)sc3c2CCC3)cc1	i
CC(C)c1ccc(NS(=O)(=O)c2cc(Br)cc3c2N(C(=O)C2CC2)CC3)cc1	-13.6%
CCCCn1c(NCc2cc(Cl)ccc2O)nc2ccccc21	3.16µM*
NC(=O)CN1C(=O)C2(SCC(=O)N2c2cccc(F)c2)c2ccccc21 (configuration not stated)	13.1%
CCc1ccc2c(c1)c(=O)c(S(=O)(=O)c1ccc(Cl)cc1)cn2CC	-22.5%
O=c1cc(-c2ccncc2)oc2c(-c3cccc4[nH]ccc34)nccc12	10µM*
O=C(O)CCCC(=O)N1Cc2ccccc2CC2(CCCCN2CCc2ccccc2)C1 (configuration not stated)	-20.1%
O=S(=O)(N[C@H]1CO[C@H]2[C@@H]1OC[C@@H]2n1cc(-c2ccccn2)nn1)c1cccs1	i
O=C(N[C@@H]1CCC[C@@H]1C(=O)NCC1CCCCC1)c1ccncc1	-5.6%
SMILES	Pf Dd2 inh
CC(=O)Nc1nc2n(n1)C(c1ccc(F)cc1)C=C(c1ccc(Cl)cc1)N2 (configuration not stated)	10µM*
CC(C)NC(=O)c1ccc2nccn2c1	21.4%[44.1 µM]
Cc1cc(NC(=O)Nc2csc3c2CCCC3)ccc1Br	12.6µM*
COc1ccc(OC)c(NC(=O)Cn2c(=O)c(-c3noc(C)n3)c3n(c2=O)CCCC3)c1	54.2%
Cn1cnnc1CC1CCN(C(=O)CC2CCCCC2)C1 (configuration not stated)	i
Cc1oc2c(c1C(=O)N1CCN(C3CCCC3)CC1)CN(Cc1cccc(F)c1)CC2	8.91µM*
COCCNC(=O)c1nc(-c2cccc(C(F)(F)F)c2)c2ccccn12	i
O=C(CC1CCCC1)Nc1cnc(-c2cccnc2)nc1	i
Cc1ccc(CN(Cc2ccco2)C(=O)COc2ccc(C)c(C)c2)cc1	-9.7%
Cc1ccc(C2=NC3(CCN(C(=O)c4ccco4)CC3)ON2)cc1	-23.0%
O=C(Nc1nccs1)c1ccc2c(c1)OCCN(C1CCC1)C2	7.94µM*
COc1ccc2nc([C@H]3CCN(Cc4ccncc4)C3)[nH]c2c1	i

High-throughput results from PubChem BioAssay.
